Measured values taken from the supplement of paper PMC6555819.

Columns and labels:
Experiment in all cases: PBM binding z-score (relative to random genomic background probes); higher = stronger binding; sequences stand for … in GC…GCGATTGACAGCGTAGAATGAAGG
[1] = test system: FXR:RXRa (NR concentration 270 nM, RXRa partner concentration 90 nM)
In short: (§1)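 Binding z-scores take random background probes as their reference. They come from custom Agilent 4×180K protein-binding microarrays incubated 1 h with ligand-free nuclear receptor dimers, with antibodies against each partner (one per run) detecting binding. Scanned fluorescence was regression-normalized.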

[2] = test system: LXRa:RXRa (NR concentration 270 nM, RXRa partner concentration 90 nM)
In short: as §1

[3] = test system: LXRa homodimer (NR concentration 270 nM)
In short: as §1

[4] = test system: LXRb:RXRa (NR concentration 270 nM, RXRa partner concentration 90 nM)
In short: as §1

[5] = test system: LXRb homodimer (NR concentration 270 nM)
In short: as §1

[6] = test system: PPARa:RXRa (NR concentration 270 nM, RXRa partner concentration 90 nM)
In short: as §1

[7] = test system: PPARg:RXRa (NR concentration 180 nM, RXRa partner concentration 90 nM)
In short: as §1

[8] = test system: PPARg:RXRa 270nM:90nM, anti-RXR (NR concentration 270 nM, RXRa partner concentration 90 nM)
In short: as §1

[9] = test system: PPARg:RXRa 30nM:10nM, anti-RXR (NR concentration 30 nM, RXRa partner concentration 10 nM)
In short: as §1

[10] = test system: PPARg:RXRa 90nM:30nM, anti-RXR (NR concentration 90 nM, RXRa partner concentration 30 nM)
In short: as §1

Sequence | PBM binding z-score [1] | PBM binding z-score [2] | PBM binding z-score [3] | PBM binding z-score [4] | PBM binding z-score [5] | PBM binding z-score [6] | PBM binding z-score [7] | PBM binding z-score [8] | PBM binding z-score [9] | PBM binding z-score [10]
TCTTGTAGACCAACAGGAGGTTAAGAAAGATCGA | -0.287 | 1.22 | 0.0855 | 0.717 | -0.453 | 1.15 | 0.068 | 1.3 | 2.69 | 1.81
TCATATTGGTAAATGCTAGGTGAAAGTCCGATCT | 0.86 | 0.817 | 0.679 | 0.796 | 0.681 | 0.861 | 0.033 | 1.9 | 3.55 | 2.76
TGTTGTAGATCAGCAGGTTAAGAAAGCTGGCCAA | -0.297 | -0.297 | -0.591 | -0.397 | -0.822 | -0.205 | -0.588 | 0.116 | -0.287 | -0.0252
CGAACTAGGTCAAGGAAAGTGAATCTCCGCACGC | 2.69 | 1.93 | -0.152 | 1.2 | -0.225 | 4.55 | 7.18 | 6.18 | 3.7 | 5.66
TGAATGCGGTTAAAGATCAGGGAACGTGGCGTCG | -0.28 | -0.16 | -0.66 | -0.519 | -0.199 | 1.25 | 1.64 | 3.54 | 1.66 | 2.98
CGTCCAAGGTCAGAGATGTCAGTGAATGCCGAGT | 4.67 | 2.73 | 0.142 | 1.82 | -0.161 | 3.59 | 2.24 | 2.19 | 0.132 | 1.04
TAGCCTAGGTAATTGGGCCAGTATAGTACGCATC | -0.768 | -1.07 | -0.581 | -0.51 | -0.491 | 0.679 | 0.785 | 0.424 | -0.205 | -0.132
TCGAGTAGGTTAGGGGCATTTAGAATGGCGTCGA | 0.425 | 0.611 | -0.123 | 0.871 | 0.134 | 1.37 | 0.729 | 2.07 | 1.37 | 1.68
ATCTCTAGGCAACAAGTTCAGTGAAAGAGAGGAC | 0.0391 | 0.175 | -0.0655 | 0.139 | 0.432 | 0.498 | 0.668 | 1.15 | 0.633 | 1.09
CCGACTGGCGCAAAGGTTACCATACTCAGTACGA | 0.725 | 1.29 | -0.0542 | 1.78 | -0.938 | 3.45 | 5.96 | 6.74 | 4.81 | 6.59
ACTATTAGTTGAGACGAGGGCAGCCGATAGGTTG | 0.474 | -0.24 | -0.315 | -0.195 | 0.184 | -0.0872 | 0.689 | -0.013 | 0.136 | -0.0374
CCTATTAGTTGACCATAAGGGCAACGGAAGCTCG | 0.826 | 0.337 | 0.454 | 0.234 | 0.609 | 0.552 | 0.455 | 0.511 | 0.321 | 0.476
